High-throughput results as filed in PubChem BioAssay.
NR5A2 inv ag: inverse agonists of human LRH-1 (NR5A2); HEK293T StAR-luciferase reporter, LRH-1 transfected, 24 h; inhibition, % at 3.6 µM; hit rate 0.13% among 360,000; AID 602396;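 active means inhibition above the mean inhibition of all tested compounds plus 3 SD, cut at about 73% in these data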
SRC1 inh: human NCOA1 inhibition; Q15788; HEK293 GAL4-SRC1 luciferase reporter, luminescence; inhibition, % at 3.6 µM; hit rate 0.12% among 360,000; AID 588354;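 active means inhibition above the campaign mean plus 3 SD, with each screening campaign given its own cutoff, cut at about 60% in these data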
NCOA2 inhibitor: inhibits human steroid receptor coactivator 2; inhibition, % at 9 µM; hit rate 0.17% among 370,000; AID 651957; HEK293 GAL4-SRC2 luciferase reporter, luminescence;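 active means inhibition above the mean inhibition of all tested compounds plus 3 SD, set per campaign, cut at about 52% in these data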
GalR3 antag: human GalR3 antagonism; hit rate 0.44% among 360,000; inhibition, % at 3 µM; O60755; HEK293 GalR3-CNG cAMP membrane potential fluorescence; galR3 body fused to GalR1 C-terminus; AID 651719;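 active means inhibition above the screen-wide average plus 3 SD, cut at about 13% in these data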;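 further: forskolin and galanin both at EC90 stimulate the cells; cAMP rise reported by CNG channel membrane potential dye signal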
Target sequence (O60755 1-299 limits assumed): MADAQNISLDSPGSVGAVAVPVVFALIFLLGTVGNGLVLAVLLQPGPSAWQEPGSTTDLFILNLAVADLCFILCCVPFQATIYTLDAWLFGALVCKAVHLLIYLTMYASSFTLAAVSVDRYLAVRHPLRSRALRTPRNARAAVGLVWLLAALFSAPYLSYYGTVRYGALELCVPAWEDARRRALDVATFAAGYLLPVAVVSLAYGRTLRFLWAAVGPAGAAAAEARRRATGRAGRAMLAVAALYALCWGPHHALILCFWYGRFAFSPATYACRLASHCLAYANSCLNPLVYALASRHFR
NR2F2 inh: blocks human COUP-TFII nuclear receptor. P24468. HEK293T NGFI-A luciferase reporter, luminescence. inhibition, % at 8.6 µM. hit rate 0.7% among 370,000. AID 686940;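 active means inhibition above a per-plate cutoff, mean inhibition of test wells between control levels plus 3 SD, cut at about 38% in these data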;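 further: cells cotransfected with COUP-TFII expression vector driving the NGFI-A reporter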
Target sequence (P24468 whole entry, looked up): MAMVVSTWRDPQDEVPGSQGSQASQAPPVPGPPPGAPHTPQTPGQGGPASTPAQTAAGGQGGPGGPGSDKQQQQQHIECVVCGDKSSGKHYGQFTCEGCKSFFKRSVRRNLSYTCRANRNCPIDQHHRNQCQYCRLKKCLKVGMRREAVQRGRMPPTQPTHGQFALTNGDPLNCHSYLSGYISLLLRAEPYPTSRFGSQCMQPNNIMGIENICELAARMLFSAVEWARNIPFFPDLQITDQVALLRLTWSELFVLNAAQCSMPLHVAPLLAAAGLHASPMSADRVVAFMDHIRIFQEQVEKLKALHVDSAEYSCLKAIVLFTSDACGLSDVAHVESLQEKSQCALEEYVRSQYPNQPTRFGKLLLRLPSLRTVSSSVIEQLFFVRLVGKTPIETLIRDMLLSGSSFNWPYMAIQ
SRC3 inh: inhibits human SRC3 coactivator | Q9Y6Q9 | HEK293 GAL4-SRC3 luciferase reporter, luminescence | inhibition, % at 3.6 µM | hit rate 0.17% among 360,000 | AID 588352;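 active means inhibition above a per-campaign cutoff, the mean of all compounds plus 3 SD, cut at about 60% in these data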;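 further: higher means less SRC3-driven luciferase light from the GAL4 reporter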
Gal4-VP16 ctr: VP16 inhibition counter-screen for COUP-TFII; shares compounds with NR2F2 inh; HEK293 Gal4-VP16 luciferase reporter, luminescence; inhibition, % at 8.5 µM; hit rate 25% among 2,500; AID 687007; in the data active means inhibition above about 13%
COUP-TFII conf: confirmation of human COUP-TFII (NR2F2) inhibitors. shares compounds with NR2F2 inh. HEK293 NGFI-A luciferase reporter, luminescence. inhibition, % at 8.5 µM. hit rate 45% among 2,500;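 active means mean inhibition over three repeats above a set limit taken from the earlier primary screen, cut at about 38% in these data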
A number is an active result; - = inactive; . = no result given; ! = a repeat was not active. Rows were chosen to be rich in hits. Some 1.1% of all compounds tested hit in one or more screens of this group.

SMILES	NR5A2 inv ag	SRC1 inh	NCOA2 inhibitor	GalR3 antag	NR2F2 inh	SRC3 inh	Gal4-VP16 ctr	COUP-TFII conf
C[C@@H]1C[C@H]2O[C@@H]2/C=C\C=C\C(=O)Cc2cc(O)cc(O)c2C(=O)O1	.	.	55	.	86	.	38	-
Cc1ccc(CNC2CCC23CCC(c2ccccc2)CC3)o1 (stereo unspecified)	.	.	.	.	-	.	.	.
COC(=O)[C@]12C[C@H](CC(=O)NCc3cccc(C(F)(F)F)c3)C(=O)N(Cc3ccccc3)C1=C[C@H](C1CCCC1)O[C@@H]2C	.	.	-	-	-	.	.	.
O=C(CN1CCC(c2nc3ccccc3s2)CC1)N1CCCCC1	-	-	-	-	-	-	.	.
C=CCN1[C@@H](C)[C@@H](c2ccccc2)Oc2c(Cl)cccc2S1(=O)=O	.	.	-	-	-	.	.	.
CCOC(=O)Cc1nc(N2CCCN(C(C)=O)CC2)c2c(C)c(C(=O)OCC)sc2n1	.	.	-	.	-	.	.	.
CCN(CC)S(=O)(=O)c1cccc(NC(=O)Nc2cccc(C(F)(F)F)c2)c1	-	-	-	-	38.8	-	-	-
CC(C)c1ccc(-c2nc3ccccc3s2)cc1	82	82	80	-	89	87	68	98
COc1ccc(CNC(=O)c2cccc3c(-c4cnn(C)c4)coc23)cc1OC	-	-	-	-	62.2	-	-	39.9
O=C(Nc1ccc(S(=O)(=O)N2CCOCC2)cc1)c1ccc(S(=O)(=O)N2CCOCC2)cc1	-	-	-	-	-	-	.	.
Cc1ccc2c(c1)N(C)/C(=C/c1cccc[n+]1C)S2	-	-	-	-	57	-	-	42
CCOC(=O)N1CCN(c2ncnc3c2[nH]c2ccc(F)cc23)CC1	-	-	-	-	64	-	-	40
O=C(COc1ccccc1)Nc1cc(C(F)(F)F)ccc1N1CCCC1	-	-	-	-	-	-	.	.
COc1ccc(C2CC(=O)c3cc(OC)c(OC)cc32)cc1OC (stereo unspecified)	-	-	-	-	-	-	.	.
COc1ccc(-c2nc(-c3ccccn3)ncc2S(C)(=O)=O)cc1	-	-	-	-	-	-	.	.
Cc1ccc(S(=O)(=O)N2c3ccccc3C[C@H]2CCC(=O)c2ccccc2)cc1	.	.	.	.	-	.	.	.
Cc1nn(C)c(C)c1/C=C/C(=O)c1ccc(Cl)cc1Cl	-	-	-	-	47	-	-	38
COc1ccc(Cn2c(/C=C/c3ccccc3)nc3ccccc32)cc1	-	-	-	-	-	-	.	.
CCCc1c(-c2ccccc2OC)ncn1CCc1ccccc1OC	.	.	-	-	-	.	.	.
COc1ccccc1-c1oc2ccccc2c1-c1ccc2c(c1)OCO2	-	-	-	-	-	-	.	.
Cc1ccc(-c2nc(-c3ccccn3)no2)cc1	-	-	74.9	-	71.8	-	60.3	78.5
COC(=O)COc1ccc(-c2nccc(-c3ccc(Br)cc3)n2)cc1	-	-	-	-	-	-	.	.
Cc1csc(NC(=O)Cc2nn(C)c(=O)c3ccccc23)n1	-	-	-	-	44.7	-	-	-
O=C(Nc1ccc(Oc2cccnc2)cc1)C1CCN(Cc2cccc(Cl)c2)CC1	-	-	-	-	38	-	13	-
CC1(C)C(c2ccco2)=[N+]([O-])C2(CCCCC2=O)N1O (stereo unspecified)	-	-	-	-	-	-	.	.
SMILES	NR5A2 inv ag	SRC1 inh	NCOA2 inhibitor	GalR3 antag	NR2F2 inh	SRC3 inh	Gal4-VP16 ctr	COUP-TFII conf
CCOC(=O)c1csc(-n2nc(C)cc2C(F)(F)F)n1	-	-	-	-	-	-	.	.
CCOC(=O)N1CCN(C(=O)C(NC(=O)c2ccc(C(C)(C)C)cc2)C(C)C)CC1 (stereo unspecified)	-	-	-	-	40	-	-	-
Cc1cc(C(=O)NC2CCCc3c2cnn3-c2cccc(C)c2C)no1 (stereo unspecified)	-	-	-	-	-	-	.	.
COc1cccc(C2NC(=S)NC3=C2CCc2ccccc23)c1 (stereo unspecified)	-	-	-	-	-	-	.	.
Cn1nc(C(C)(C)C)cc1C(=O)N1CCCCC1c1cc(C(=O)NCc2ccc(F)cc2)no1 (stereo unspecified)	-	-	-	-	38	-	-	-
Cc1cccc(-n2ncc3c2CCCC3NC(=O)Cc2c(C)noc2C)c1C (stereo unspecified)	-	-	-	-	41.5	-	-	-
CCN1/C(=C/c2ccc3cc(C)ccc3[n+]2C)Sc2ccc3sccc3c21	-	-	-	-	38	-	-	-
O=C(Cc1cccs1)NC1CCCCN(Cc2cccc(Cl)c2)C1=O (stereo unspecified)	.	.	-	.	-	.	.	.
CCOC(=O)N1CCN(C(=O)CSCC(=O)Nc2nc(-c3ccc(-c4ccccc4)cc3)cs2)CC1	-	-	-	.	68	-	-	71
CCOC(=O)c1c(-c2ccccc2)csc1NC(=O)CSc1nc(N)cc(N)n1	-	-	-	-	60.6	-	-	-
Cc1noc(C)c1COc1ccccc1C(=O)N(C)Cc1ccc(C(C)(C)C)cc1	-	-	-	-	41	-	-	-
CCOC(=O)c1cc2sccc2n1CC(=O)OC(C)C	-	-	-	-	-	-	.	.
CCC1CCCCN1C(=O)n1ncc(C(O)(c2ccccc2)c2ccccc2)n1 (stereo unspecified)	.	.	.	.	50	.	-	43!
COc1ccc(-c2nc(CN3CCN(c4ncnc5ccccc45)CC3)c(C)o2)c(OC)c1	-	-	-	-	52	-	-	40
CCN(CC)c1ccc(/C=C/c2cccc[n+]2C)c(OC)c1	82	-	-	18	78	-	19	74
COc1ccc(C2(CNC(=O)c3ccccc3)CCCC2)cc1OC	-	-	-	-	-	-	.	.
CCc1ccc(NC(=O)c2nc(S(=O)(=O)Cc3ccccc3)ncc2Cl)cc1	-	-	-	-	-	-	.	.
CCCCCCCCNS(=O)(=O)CC1NCc2cc(F)ccc21 (stereo unspecified)	.	.	-	.	-	.	.	.
COC(=O)c1cnn(-c2ccc(Cl)cc2)c1/C=N/NC(N)=S	-	-	-	-	43	-	-	-
CCc1ccc(CCNC(=O)OCCCN2CCC3(CCC(c4ccccc4)CC3)C2=O)cc1 (stereo unspecified)	.	.	-	.	41.0	.	-	-
CCOc1ccc(-c2cc(CCCC(=O)NCCCOC)no2)cc1	-	-	69	-	59	-	23	-
O=C(NC1CCCCC1)c1ccc(S(=O)(=O)NCc2ccco2)cc1	-	-	-	-	-	-	.	.
Cc1cc(C)cc(C(O)c2ncc(-c3cccc(F)c3)[nH]2)c1 (stereo unspecified)	-	-	-	-	-	-	.	.
CC(C)(C)c1ccc(-c2cc(-c3ccccc3O)[nH]n2)cc1	-	-	-	-	37	-	-	51
CCN(CC)S(=O)(=O)c1cccc(NC(=O)CC2CCCC2)c1	-	-	-	-	-	-	.	.
COc1ccc(F)cc1CSc1nnnn1-c1ccc(O)cc1	-	-	-	-	-	-	.	.
Cc1c(CN2CCN(c3ncc(Cc4ccccc4)cn3)CC2)c(=O)n(-c2ccccc2)n1C	.	.	-	-	-	.	.	.
